Experimental data as given in the supplement of paper PMC11732987, “Enantioselective OTUD7B fragment discovery through chemoproteomics screening and high-throughput optimisation” (Communications Chemistry, 2025).

Experiments:
Test in all cases: log2 ratio of Biotin-Ahx-Ub-VS probe labelling (fragment/DMSO); higher = less target engagement (more negative = stronger competition), active = hit call of the paper (q ≤ 0.05, log2 ratio ≤ -1)
Conditions in all cases: compound concentration: 200 uM; treatment time: 3 h
USP34 = USP34 (UniProt Q70CQ2)
Summary of the method: (§1)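 Labelled DUBs from HEK293T lysate were NeutrAvidin-enriched, digested with LysC and trypsin, and run by diaPASEF LC-MS/MS. Before that, each 495 µg sample in Tris/CHAPS/IGEPAL buffer with protease inhibitors was treated in triplicate with fragment at 200 µM or vehicle for 3 h, then with Biotin-Ahx-Ub-VS at 0.5 µM final for 1 h. Values are average log2 ratios of fragment over vehicle by unpaired t-test, based on global-median-normalised Spectronaut label-free quantities from proteins with ≥2 unique peptides.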

USP36 = target: T1, USP36 (UniProt Q9P275)
T1 sequence (whole entry): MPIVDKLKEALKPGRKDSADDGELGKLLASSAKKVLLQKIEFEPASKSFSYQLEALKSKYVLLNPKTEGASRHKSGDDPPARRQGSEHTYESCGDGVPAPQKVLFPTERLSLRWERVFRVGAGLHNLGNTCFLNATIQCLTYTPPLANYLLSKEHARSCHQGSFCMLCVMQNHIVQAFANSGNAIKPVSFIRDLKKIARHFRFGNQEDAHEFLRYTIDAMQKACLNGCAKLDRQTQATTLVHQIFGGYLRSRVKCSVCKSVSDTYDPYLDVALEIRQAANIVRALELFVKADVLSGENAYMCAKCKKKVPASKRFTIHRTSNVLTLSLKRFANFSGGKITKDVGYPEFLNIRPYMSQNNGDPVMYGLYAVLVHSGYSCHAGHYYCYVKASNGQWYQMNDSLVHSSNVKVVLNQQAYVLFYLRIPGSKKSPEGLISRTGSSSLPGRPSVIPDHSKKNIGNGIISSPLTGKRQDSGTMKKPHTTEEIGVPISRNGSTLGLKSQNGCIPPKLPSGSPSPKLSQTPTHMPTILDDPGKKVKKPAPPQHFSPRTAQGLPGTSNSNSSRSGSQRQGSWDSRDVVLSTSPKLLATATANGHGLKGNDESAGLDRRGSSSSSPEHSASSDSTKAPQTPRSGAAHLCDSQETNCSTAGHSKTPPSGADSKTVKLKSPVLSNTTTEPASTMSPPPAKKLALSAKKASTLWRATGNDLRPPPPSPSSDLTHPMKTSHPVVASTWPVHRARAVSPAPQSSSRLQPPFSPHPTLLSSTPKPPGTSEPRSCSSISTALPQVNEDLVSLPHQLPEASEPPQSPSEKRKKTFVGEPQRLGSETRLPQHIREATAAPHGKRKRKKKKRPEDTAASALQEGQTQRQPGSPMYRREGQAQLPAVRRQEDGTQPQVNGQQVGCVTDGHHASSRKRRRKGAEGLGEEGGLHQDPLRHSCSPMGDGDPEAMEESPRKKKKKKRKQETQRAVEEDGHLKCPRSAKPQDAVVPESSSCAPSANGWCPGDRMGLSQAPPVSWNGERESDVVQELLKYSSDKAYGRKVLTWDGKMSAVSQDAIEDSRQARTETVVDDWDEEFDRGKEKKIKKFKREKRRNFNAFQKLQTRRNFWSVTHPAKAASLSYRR
Summary of the method: as §1

USP38 = target: T2, USP38 (UniProt Q8NB14)
T2 sequence (whole entry): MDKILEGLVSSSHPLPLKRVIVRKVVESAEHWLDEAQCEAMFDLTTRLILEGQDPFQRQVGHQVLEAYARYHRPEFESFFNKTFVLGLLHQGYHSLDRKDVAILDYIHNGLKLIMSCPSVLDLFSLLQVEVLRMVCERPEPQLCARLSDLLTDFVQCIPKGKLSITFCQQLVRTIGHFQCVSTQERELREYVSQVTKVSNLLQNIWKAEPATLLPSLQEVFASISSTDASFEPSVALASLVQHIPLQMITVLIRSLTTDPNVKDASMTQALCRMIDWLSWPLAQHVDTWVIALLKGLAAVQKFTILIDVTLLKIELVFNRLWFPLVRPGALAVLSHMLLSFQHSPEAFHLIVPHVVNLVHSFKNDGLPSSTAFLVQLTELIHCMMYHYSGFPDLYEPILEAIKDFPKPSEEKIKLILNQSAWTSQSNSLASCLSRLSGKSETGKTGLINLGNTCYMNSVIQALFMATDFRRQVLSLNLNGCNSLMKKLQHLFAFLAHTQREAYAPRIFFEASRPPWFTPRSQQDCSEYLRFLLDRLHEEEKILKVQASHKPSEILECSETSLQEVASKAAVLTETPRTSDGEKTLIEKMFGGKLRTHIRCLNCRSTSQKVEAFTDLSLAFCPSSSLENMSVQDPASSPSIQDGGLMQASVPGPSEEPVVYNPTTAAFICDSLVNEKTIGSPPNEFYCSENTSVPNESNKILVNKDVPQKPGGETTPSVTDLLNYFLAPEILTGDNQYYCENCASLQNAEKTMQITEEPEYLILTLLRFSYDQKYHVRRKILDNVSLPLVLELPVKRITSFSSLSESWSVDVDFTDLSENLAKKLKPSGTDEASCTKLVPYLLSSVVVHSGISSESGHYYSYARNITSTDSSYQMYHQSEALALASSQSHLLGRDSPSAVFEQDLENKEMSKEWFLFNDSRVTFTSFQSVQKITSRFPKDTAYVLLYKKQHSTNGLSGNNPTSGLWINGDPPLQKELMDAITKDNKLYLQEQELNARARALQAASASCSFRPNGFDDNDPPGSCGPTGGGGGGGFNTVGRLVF
Summary of the method: as §1

USP39 = target: T3, USP39 (UniProt Q53GS9)
T3 sequence (whole entry): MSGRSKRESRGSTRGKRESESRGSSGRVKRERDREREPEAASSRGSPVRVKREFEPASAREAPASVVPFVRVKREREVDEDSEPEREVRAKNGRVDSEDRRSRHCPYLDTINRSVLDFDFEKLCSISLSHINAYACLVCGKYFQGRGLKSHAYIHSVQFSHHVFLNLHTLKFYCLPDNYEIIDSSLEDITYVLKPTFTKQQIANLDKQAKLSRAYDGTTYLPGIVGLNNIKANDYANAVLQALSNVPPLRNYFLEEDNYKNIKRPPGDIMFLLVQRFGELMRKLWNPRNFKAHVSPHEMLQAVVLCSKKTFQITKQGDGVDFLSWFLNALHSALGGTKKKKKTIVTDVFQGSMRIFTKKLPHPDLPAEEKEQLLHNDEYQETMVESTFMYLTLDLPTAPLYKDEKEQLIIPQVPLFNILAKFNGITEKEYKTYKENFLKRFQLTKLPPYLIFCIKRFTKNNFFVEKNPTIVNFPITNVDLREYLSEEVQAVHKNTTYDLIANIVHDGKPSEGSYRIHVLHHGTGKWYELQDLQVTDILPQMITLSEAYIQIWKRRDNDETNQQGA
Summary of the method: as §1

USP4 = target: T4, USP4 (UniProt Q13107)
T4 sequence (whole entry): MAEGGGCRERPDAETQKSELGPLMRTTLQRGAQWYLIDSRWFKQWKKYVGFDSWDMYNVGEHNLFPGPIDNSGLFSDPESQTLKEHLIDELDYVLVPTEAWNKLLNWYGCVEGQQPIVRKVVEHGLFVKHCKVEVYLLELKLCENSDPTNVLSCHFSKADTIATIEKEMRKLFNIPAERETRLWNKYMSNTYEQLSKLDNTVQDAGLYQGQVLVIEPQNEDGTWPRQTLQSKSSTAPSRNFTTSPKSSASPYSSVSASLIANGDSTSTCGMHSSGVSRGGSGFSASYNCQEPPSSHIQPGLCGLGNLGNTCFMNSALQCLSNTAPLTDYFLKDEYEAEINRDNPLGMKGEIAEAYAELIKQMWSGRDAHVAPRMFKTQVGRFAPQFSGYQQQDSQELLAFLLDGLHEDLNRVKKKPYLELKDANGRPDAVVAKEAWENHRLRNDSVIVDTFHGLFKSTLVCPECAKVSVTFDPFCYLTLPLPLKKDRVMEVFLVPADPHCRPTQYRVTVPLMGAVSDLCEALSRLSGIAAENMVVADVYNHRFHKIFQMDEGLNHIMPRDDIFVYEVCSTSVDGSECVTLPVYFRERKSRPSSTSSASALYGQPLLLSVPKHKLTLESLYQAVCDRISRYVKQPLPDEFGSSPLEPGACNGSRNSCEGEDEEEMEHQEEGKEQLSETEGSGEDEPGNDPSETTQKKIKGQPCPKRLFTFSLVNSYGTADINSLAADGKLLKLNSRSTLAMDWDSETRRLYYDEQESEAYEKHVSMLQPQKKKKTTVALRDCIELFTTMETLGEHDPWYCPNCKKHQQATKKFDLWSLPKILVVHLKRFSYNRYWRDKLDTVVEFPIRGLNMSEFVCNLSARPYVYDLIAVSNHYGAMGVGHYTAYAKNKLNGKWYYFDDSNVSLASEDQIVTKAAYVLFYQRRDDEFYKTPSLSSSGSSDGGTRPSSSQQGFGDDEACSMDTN
Summary of the method: as §1

Measured: log2 ratio of Biotin-Ahx-Ub-VS probe labelling

USP34, sequence (Q70CQ2 whole entry, the tested form may be a part): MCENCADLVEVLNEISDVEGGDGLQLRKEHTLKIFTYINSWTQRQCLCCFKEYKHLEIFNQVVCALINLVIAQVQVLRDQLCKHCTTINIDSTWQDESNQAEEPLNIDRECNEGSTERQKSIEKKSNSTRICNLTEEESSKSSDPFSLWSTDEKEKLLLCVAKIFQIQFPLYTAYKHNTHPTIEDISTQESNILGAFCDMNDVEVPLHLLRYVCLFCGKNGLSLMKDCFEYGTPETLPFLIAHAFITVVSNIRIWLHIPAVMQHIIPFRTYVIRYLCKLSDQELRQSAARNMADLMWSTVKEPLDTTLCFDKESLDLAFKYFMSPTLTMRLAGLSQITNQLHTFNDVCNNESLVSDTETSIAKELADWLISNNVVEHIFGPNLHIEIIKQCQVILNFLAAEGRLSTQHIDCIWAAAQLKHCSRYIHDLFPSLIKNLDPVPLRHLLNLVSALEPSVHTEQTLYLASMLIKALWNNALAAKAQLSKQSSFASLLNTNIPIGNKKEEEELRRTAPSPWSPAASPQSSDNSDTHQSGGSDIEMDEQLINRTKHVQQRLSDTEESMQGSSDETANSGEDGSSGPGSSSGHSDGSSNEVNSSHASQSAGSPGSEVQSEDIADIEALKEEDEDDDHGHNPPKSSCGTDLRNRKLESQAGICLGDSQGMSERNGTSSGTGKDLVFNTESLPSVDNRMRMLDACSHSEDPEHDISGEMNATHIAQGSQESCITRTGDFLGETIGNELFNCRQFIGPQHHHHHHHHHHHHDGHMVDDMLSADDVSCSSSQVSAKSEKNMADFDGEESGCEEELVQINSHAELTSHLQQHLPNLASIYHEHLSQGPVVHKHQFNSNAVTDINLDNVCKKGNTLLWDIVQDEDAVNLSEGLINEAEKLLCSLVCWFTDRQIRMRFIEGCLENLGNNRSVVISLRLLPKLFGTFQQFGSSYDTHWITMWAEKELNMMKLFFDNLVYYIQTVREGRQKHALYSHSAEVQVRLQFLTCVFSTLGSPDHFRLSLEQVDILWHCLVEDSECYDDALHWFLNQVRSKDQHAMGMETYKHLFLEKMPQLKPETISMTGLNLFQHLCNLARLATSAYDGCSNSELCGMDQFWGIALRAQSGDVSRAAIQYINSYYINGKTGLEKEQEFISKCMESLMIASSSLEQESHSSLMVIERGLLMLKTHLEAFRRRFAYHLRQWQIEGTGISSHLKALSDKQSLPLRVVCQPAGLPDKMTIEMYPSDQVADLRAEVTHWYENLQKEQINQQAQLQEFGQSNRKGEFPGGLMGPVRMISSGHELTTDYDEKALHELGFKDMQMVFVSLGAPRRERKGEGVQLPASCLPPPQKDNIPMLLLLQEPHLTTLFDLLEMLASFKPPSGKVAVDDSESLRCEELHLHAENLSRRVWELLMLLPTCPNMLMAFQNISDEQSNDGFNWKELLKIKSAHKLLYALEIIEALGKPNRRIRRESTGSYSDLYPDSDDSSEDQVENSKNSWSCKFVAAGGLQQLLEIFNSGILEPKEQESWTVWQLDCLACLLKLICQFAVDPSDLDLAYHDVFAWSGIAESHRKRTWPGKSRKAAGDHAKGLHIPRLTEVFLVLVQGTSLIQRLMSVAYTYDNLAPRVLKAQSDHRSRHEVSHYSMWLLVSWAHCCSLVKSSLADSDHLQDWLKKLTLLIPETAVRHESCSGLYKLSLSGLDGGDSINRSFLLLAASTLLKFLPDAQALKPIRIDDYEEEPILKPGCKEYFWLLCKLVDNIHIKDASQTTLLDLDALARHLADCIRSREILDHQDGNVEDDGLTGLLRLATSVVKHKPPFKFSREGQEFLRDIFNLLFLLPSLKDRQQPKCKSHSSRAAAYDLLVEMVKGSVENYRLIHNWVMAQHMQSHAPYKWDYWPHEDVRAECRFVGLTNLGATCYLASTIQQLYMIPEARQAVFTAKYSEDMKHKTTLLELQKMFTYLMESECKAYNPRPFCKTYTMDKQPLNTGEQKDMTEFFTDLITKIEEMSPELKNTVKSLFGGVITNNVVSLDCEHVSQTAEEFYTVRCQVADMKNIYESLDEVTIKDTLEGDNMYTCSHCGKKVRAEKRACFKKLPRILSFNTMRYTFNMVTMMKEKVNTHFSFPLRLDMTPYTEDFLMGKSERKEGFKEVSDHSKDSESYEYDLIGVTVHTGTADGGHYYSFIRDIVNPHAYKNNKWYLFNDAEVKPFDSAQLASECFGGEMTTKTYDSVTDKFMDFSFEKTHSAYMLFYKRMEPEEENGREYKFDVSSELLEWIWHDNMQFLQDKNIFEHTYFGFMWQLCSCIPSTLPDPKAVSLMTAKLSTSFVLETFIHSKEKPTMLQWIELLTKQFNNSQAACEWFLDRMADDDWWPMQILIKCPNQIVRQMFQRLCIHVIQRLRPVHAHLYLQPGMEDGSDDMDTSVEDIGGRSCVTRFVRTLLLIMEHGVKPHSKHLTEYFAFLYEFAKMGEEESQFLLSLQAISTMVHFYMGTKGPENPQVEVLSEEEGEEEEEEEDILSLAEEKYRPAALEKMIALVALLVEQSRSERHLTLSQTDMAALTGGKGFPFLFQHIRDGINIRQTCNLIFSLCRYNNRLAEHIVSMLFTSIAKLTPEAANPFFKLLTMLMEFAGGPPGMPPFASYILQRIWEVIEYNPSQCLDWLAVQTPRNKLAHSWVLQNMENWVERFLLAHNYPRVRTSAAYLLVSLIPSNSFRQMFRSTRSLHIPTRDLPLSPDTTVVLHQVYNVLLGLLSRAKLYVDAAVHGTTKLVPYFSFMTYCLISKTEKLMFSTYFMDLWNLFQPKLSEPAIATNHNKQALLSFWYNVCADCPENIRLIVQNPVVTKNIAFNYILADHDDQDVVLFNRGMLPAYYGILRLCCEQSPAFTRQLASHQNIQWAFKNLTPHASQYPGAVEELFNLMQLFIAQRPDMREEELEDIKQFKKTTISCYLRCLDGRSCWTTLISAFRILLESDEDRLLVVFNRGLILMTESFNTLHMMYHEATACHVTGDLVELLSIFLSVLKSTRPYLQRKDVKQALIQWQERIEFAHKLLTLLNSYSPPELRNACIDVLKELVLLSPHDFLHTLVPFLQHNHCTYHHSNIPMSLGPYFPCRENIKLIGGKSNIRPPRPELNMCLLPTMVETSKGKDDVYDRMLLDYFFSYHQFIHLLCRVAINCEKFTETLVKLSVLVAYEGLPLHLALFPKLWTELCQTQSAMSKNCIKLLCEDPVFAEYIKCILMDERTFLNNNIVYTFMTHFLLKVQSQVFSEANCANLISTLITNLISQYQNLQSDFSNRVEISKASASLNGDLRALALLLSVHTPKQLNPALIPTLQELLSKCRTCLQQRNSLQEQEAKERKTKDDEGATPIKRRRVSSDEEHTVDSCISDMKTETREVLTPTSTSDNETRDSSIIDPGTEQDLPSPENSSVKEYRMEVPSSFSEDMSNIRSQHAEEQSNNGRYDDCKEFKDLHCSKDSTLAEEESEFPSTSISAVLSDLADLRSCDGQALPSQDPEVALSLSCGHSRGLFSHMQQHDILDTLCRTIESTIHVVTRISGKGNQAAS

Cl.O=C(CCl)N1CC(c2ccc(Br)cn2)C1
inactive: USP34 -0.16 | USP36 -0.222 | USP38 -0.0763 | USP39 -0.11 | USP4 -0.285
